{
  "source": "PubChem BioAssay (NCATS)",
  "note": "Results filed as inconclusive are left out. A call without a number means that no potency is given here. Calls of active or inactive are those of the source. The call rests on the fitted dose curve; in most records, active means well fitted inhibition curve with a large enough effect; inconclusive means small, poorly fitted or top-dose-only effect; inactive means flat fitted curve, though single readings scatter. Potency means the concentration at half of the fitted maximal effect.",
  "data": [
    {"system": "DIV30", "assay": "qHTS profiling for inhibitors of Plasmodium falciparum proliferation (AID 504749); further: nearly all actives have a fitted effect of over 60% in size", "conditions": "P. falciparum in erythrocytes, SYBR Green DNA, 72 h; series mostly up to 28.7 µM", "procedure,_shortened": "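Each compound contacts P. falciparum-infected red blood cells for 72 h at 37 C; lysis buffer (Tris, EDTA, saponin, Triton X, SYBR Green I) is added and fluorescence measured next morning; values normalized to controls.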", "values": [
      {"compound": "C[C@H](N)Cc1ccccc1", "Potency": "inactive"},
      {"compound": "C[C@]12C=CC(=O)C=C1CC[C@@H]1C2CC[C@]2(C)OC(=O)CCC12", "note": "(some centres not stated)", "Potency": "inactive"},
      {"compound": "OCC(O)[C@H]1O[C@@H]2O[C@H](C(Cl)(Cl)Cl)O[C@@H]2[C@H]1O", "note": "(some centres not stated)", "Potency": "inactive"},
      {"compound": "CC1(C)[C@@H](C=C(Cl)Cl)[C@@H]1C(=O)OCc1c(F)c(F)cc(F)c1F", "Potency": "inactive"},
      {"compound": "CC1(C)S[C@@H]2[C@H](N)C(=O)N2C1C(=O)O", "note": "(some centres not stated)", "Potency": "inactive"},
      {"compound": "C=C1Nc2ccccc2C(=O)N1c1ccccc1C", "Potency": "inactive"},
      {"compound": "CC1OC(O[C@H]2C[C@@H](O)[C@]3(CO)[C@@H]4C(CC[C@]3(O)C2)[C@@]2(O)CC[C@H](C3=CC(=O)OC3)[C@@]2(C)C[C@H]4O)C(O)C(O)C1O", "note": "(some centres not stated)", "Potency": "inactive"},
      {"compound": "O=[N+]([O-])OC1CO[C@H]2C(O[N+](=O)[O-])COC12", "note": "(some centres not stated)", "Potency": "inactive"},
      {"compound": "CCOC(=O)/C=C(C)/C=C/CC(C)CCCC(C)C", "note": "(configuration not stated)", "Potency": "inactive"},
      {"compound": "[S]=[Sb][S][Sb]=[S]", "Potency": "inactive"},
      {"compound": "CN1C2CCC1C(C(=O)O)C(OC(=O)c1ccccc1)C2", "note": "(configuration not stated)", "Potency": "inactive"},
      {"compound": "C[C@@H]1CC[C@H]2[C@@H](C)C(=O)O[C@@H]3OC4(C)CC[C@@H]1C32OO4", "note": "(some centres not stated)", "Potency": "8.5 nM (active)"},
      {"compound": "Nc1nc(O)c(-c2ccccc2)o1", "Potency": "inactive"},
      {"compound": "C=CC[N+]1(C)CCC23c4c5ccc(O)c4O[C@H]2C(=O)CC[C@@]3(O)C1C5", "note": "(some centres not stated)", "Potency": "inactive"},
      {"compound": "OC[C@@H](O)[C@H]1O[C@@H]2OC(C(Cl)(Cl)Cl)O[C@H]2[C@H]1O", "note": "(some centres not stated)", "Potency": "inactive"},
      {"compound": "CCCCCCC(=O)O[C@H]1CC[C@H]2[C@@H]3CCC4CC(=O)C=C(C)[C@]4(C)[C@H]3CC[C@]12C", "note": "(some centres not stated)", "Potency": "inactive"},
      {"compound": "Cc1cc(C)cc(C(=O)OC2CC3CCC(C2)N3C)c1", "note": "(configuration not stated)", "Potency": "inactive"}
    ]}
  ]
}
